Potency and affinity values are given separately. Activity calls are given as the source filed them.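 Rule for the calls: active = every repeat run showing a signal drop whose fitted half-maximal concentration is at most twice the top tested concentration; inconclusive = repeat runs disagree, or flat partial drop, or poor fit; inactive = the rest.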
experiment: HEK293T cytotoxicity, dose response, cytotoxicity control for miR-122 modulator project, cell-based, activator set, cherry-pick (AID 720690); settings: HEK293T viability, CellTiter-Glo luminescence, 48 h; series mostly up to 26 µM

Compound | outcome
CCOc1ccc(CCNC(=O)C2CCN(S(=O)(=O)N3CCC(C)CC3)CC2)cc1OCC | inactive
NC(=O)c1cn(-c2ccccc2)nc1-c1cc2ccccc2oc1=O | inactive
C/C=C/c1ccc([C@H]2[C@@H](CO)N(C(=O)C3CC3)[C@H]2CN(C)C(=O)CC2CC2)cc1 | inactive
CCCNC(=O)Nc1ccc2c(c1)C(=O)N(C)[C@@H]1CC[C@H](CC(=O)NCC3CCCCC3)O[C@H]1CO2 | inactive
CCCCN1C=C(C(=O)OC)C(c2ccccc2C(F)(F)F)C(C(=O)OC)=C1 | inactive
OC(c1cc(C(F)(F)F)nc2c(Cl)cc(Cl)cc12)C1CCCCN1 (stereo not given) | inactive
O=C(Nc1ccccc1)N1C[C@@H]2[C@H](c3ccccc31)[C@H](CO)N2Cc1cocn1 | inactive
CN1C(=O)c2cc(NC(=O)Nc3cccc(Cl)c3)ccc2OC[C@H]2O[C@@H](CC(=O)NCCc3ccncc3)CC[C@H]21 | inactive
C/C=C/c1ccc([C@H]2[C@@H](CO)N(C(=O)COC)[C@H]2CNC(=O)CC)cc1 | inactive
COc1ccc2[nH]c(C(=O)O)c(NS(=O)(=O)c3ccc(Cl)s3)c2c1 | inactive
COc1ccccc1C#Cc1ccc([C@H]2[C@@H](CO)N3CCCCN(CCC(F)(F)F)C[C@H]23)cc1 | inactive
CCCC(=O)Nc1ccc2c(c1)C(=O)N(C)[C@H]1CC[C@H](CC(=O)NCCN3CCCCC3)O[C@@H]1CO2 | inactive
C[C@@H]1CN([C@@H](C)CO)S(=O)(=O)c2ccc(C3=CCCC3)cc2O[C@@H]1CN(C)C(=O)c1ccc(F)cc1 | inactive
COCC(=O)N(C)C[C@H]1Oc2cc(-c3ccc(C#N)cc3)ccc2S(=O)(=O)N([C@@H](C)CO)C[C@H]1C | inactive
CC(C)C(=O)Nc1ccc2c(c1)C(=O)N(C)[C@H]1CC[C@@H](CC(=O)NCCCN(C)C)O[C@H]1CO2 | inactive
Cc1cccc(NC(=O)Nc2ccc3c(c2)C(=O)N(C)[C@H]2CC[C@@H](CC(=O)NCc4ccccc4Cl)O[C@H]2CO3)c1 | inactive
CC1CCN(CCc2nc3cc(NC(=O)Nc4ccccc4)ccc3n2C)CC1 | inactive
C[C@@H]1CN([C@H](C)CO)C(=O)c2cccc(NC(=O)c3ccc(-c4nccs4)cc3)c2O[C@H]1CN(C)S(=O)(=O)c1ccc(F)cc1 | inactive
Cc1nn(C)cc1NC(=O)C[C@H]1CC[C@@H]2[C@H](COc3ccc(NC(=O)Nc4cccc(Cl)c4)cc3C(=O)N2C)O1 | inactive
COc1cccc(-c2nn(-c3ccccc3)cc2CO)c1 | inactive
COCC(=O)N(C[C@@H]1N[C@H](CO)[C@H]1c1ccc(C2=CCCC2)cc1)C(C)C | inactive
Cc1ccccc1-c1nc(CN2CCCC(C(=O)NCCCN3CCOCC3)C2)c(C)o1 (stereo not given) | inactive
CNC(=O)C[C@@H]1CC[C@@H]2[C@H](COc3ccc(NC(=O)Nc4ccc(Cl)cc4)cc3C(=O)N2C)O1 | inactive
Cc1cc(C)c2c(c1)/C(=C/C(=O)c1ccc(Br)s1)C(=O)N2 | inactive
Cc1ccc(-c2nnn(CC(=O)N(CC(=O)NCC3CCCO3)c3ccccc3)n2)o1 (stereo not given) | inactive
